High-throughput results: PubChem, several laboratories
MazF activator – activators of E. coli MazEF toxin-antitoxin RNase, primary screen, biochemical, fluorescence, uHTS. AID 504720, 2011. activation, % at 20 µM. 350,000 tested, 0.32% active. FAM/BHQ RNA-DNA oligo cleavage fluorescence, 5 h; in the data active = activation above about 50%
Target sequence (P0AE70 whole entry, looked up): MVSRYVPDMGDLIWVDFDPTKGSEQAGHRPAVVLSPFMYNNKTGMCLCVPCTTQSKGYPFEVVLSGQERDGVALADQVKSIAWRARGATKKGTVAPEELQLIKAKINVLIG
DUSP3 inh – VHR1 phosphatase inhibitors, primary screen, biochemical, absorbance, uHTS; Dual specificity protein phosphatase 3 (Homo sapiens), P51452; recombinant VHR phosphatase, pNPP absorbance; inhibition, % at 13.3 µM; 290,000 tested, 0.52% active; AID 1654, 2009; in the data active = inhibition above about 50%
Target sequence (P51452 whole entry, looked up): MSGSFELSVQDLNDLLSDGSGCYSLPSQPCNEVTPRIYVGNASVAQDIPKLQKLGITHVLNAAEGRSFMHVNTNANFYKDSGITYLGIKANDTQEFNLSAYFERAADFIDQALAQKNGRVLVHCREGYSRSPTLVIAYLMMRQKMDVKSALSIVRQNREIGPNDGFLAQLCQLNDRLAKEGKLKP
Bead autofluor – counter-screen for toxin protease inhibitors: compound fluorescence; compound autofluorescence counterscreen, microsphere flow cytometry; active compounds read high; AID 624483; fluorescence intensity (test concentration not listed); 360,000 tested, 3.1% active; in the data active = fluorescence intensity above about 16000; inconclusive = no clear call, values can overlap the other calls
BoNT A protease – BoNT/A light chain protease inhibitors, primary screen, biochemical, flow cytometry, MLPCN library | 360,000 tested, 0.17% active | multiplex microsphere protease substrate cleavage | inhibition, % at 10 µM
BoNT-F LC inh – BoNT/F light chain protease inhibitors, primary screen, biochemical, flow cytometry, MLPCN library | Botulinum neurotoxin type F light chain protease (Clostridium botulinum) | Multiplex microsphere protease cleavage assay | inhibition, % at 10 µM | 360,000 tested, 0.22% active | AID 588497, 2011; in the data active = inhibition above about 35%, passing the limit was not always enough; inconclusive = no clear call, values can overlap the other calls
Anthrax LF inh2 – Bacillus anthracis LF protease inhibitors, primary screen, biochemical, multiplex microsphere, MLPCN library; Lethal factor (Bacillus anthracis), P15917; multiplex microsphere protease cleavage assay; inhibition, % at 10 µM; 360,000 tested, 0.12% active; AID 588501, 2011
Of the large screens only hits and unclear results are named; the others gave an inactive call. An excerpt weighted towards active compounds, which were near 4% of everything screened. Cut-off read from the data, not from the text of the source, unless noted: active = inhibition above about 30%; inconclusive = no clear call, values can overlap the other calls; inactive = below that.

CCN(CC)c1ccc2cc(C(=O)NNC(=O)c3ccc(S(=O)(=O)N4CCCCC4)cc3)c(=O)oc2c1	MazF activator 75.0
COc1ccccc1N1CCN(S(=O)(=O)c2ccc(Br)s2)CC1	Bead autofluor 22653
Cc1ccc(NC(=O)C2C3C=CC4(O3)C2C(=O)N(CCCN2CCCC2)C4C(=O)NC2CCCCC2)cc1Cl (stereo not given)	DUSP3 inh 53
CCN1/C(=C2\OC(=S)N(C)C2=O)Sc2ccccc21	none
COc1ccccc1CNC(=O)c1ccccc1N(C)S(C)(=O)=O	Bead autofluor 19853
Cc1ccc(NC2CCCN(C(=O)c3cnsn3)C2)cc1C (stereo not given)	none
Cc1csc(NC(=O)c2nc(-c3ccccc3)n(-c3ccccc3)n2)n1	Bead autofluor 22922
O=C(NCCc1ccccc1)C1CCCN1C(=O)Nc1cccc(Cl)c1 (stereo not given)	BoNT-F LC inh inconclusive
Cc1nc2nc(-c3ccccc3)[nH]n2c(=O)c1C	none
C#CCN1C(=O)S/C(=C\c2cc3c(cc2OC)OCO3)C1=O	MazF activator 196.1, BoNT-F LC inh inconclusive
Oc1ccc2ccccc2c1-c1sc(Nc2ccccc2)n[n+]1-c1ccc(F)cc1	MazF activator active
COc1ccc(C(C(=O)NC(C)(C)C)N(C(=O)CCC(=O)Nc2cc(C)on2)c2cccc(F)c2)cc1 (stereo not given)	none
COc1ccccc1OCC(=O)N/N=C1/SCC(=O)N1Cc1ccccc1	Bead autofluor 22284
Cc1ccc(S(=O)(=O)N(C)c2nonc2C)cc1	Bead autofluor 19642
C#CCOC(=O)CCCN1C(=O)c2cccc3cccc(c23)C1=O	none (no result: DUSP3 inh)
Cc1nnc(NC(=O)Cc2ccc(OCc3c(C)noc3C)cc2)s1	Bead autofluor 17361
O=C1/C(=C\c2ccco2)SC(=S)N1Cc1ccccc1	BoNT A protease 44, Anthrax LF inh2 34
COc1cnc(-c2cccc(C(F)(F)F)c2)nc1OC	none
CCc1nc2sc3ccccc3c(=O)c2c(=O)n1CCOC	Bead autofluor 19591
CC(=O)c1cc(CN2CCC(n3nccc3NC(=O)c3ccccc3C)CC2)cs1	DUSP3 inh 59
CC1=C(C(=O)Nc2cc(C(=O)NCCCOC(C)C)ccc2C)SCCO1	none
O=C(O)c1cc(S(=O)(=O)N2CCCCC2)ccc1F	Bead autofluor 21594
CCN(CC)c1ccc(/C=c2/sc3nnc(-c4ccccc4C)n3c2=O)cc1	none
Cc1noc(C)c1NC(=O)N(C)C[C@H]1Oc2ccc(NC(=O)c3ccncc3)cc2C(=O)N([C@H](C)CO)C[C@@H]1C	none (no result: DUSP3 inh)
CCCN(CC1CC1)C(=O)CSc1ncnc2sccc12	none
Cc1noc(C)c1CSc1nc2ccccc2c(=O)n1-c1ccc(Cl)cc1	Bead autofluor 22121, BoNT A protease inconclusive
Cc1c(C(=O)NCc2ccccn2)oc2ccc(Br)cc12	none (no result: DUSP3 inh)
COCCN(C(=O)COC(=O)c1nc(Cl)ccc1Cl)c1c(N)n(Cc2ccccc2)c(=O)[nH]c1=O	BoNT-F LC inh 46 (no result: DUSP3 inh)
Cc1nn(Cc2cccc(F)c2)c(C)c1NC(=O)c1ccc(COc2ccccc2Cl)cc1	none
O=C(c1ccc(Cl)c(Cl)c1)c1cnc(Nc2ccccc2)s1	Bead autofluor 16510
Cc1sc2ncnc(OCC(=O)NCC3CCCO3)c2c1C (stereo not given)	none
CCOC(=O)C1=C(C)N=C2SC(C(=O)OC)=CC(=O)N2C1c1cccc(OC)c1 (stereo not given)	Bead autofluor 19879
O=C(O)c1cccc(-n2cccc2/C=C2\NC(=O)N(Cc3ccc(F)cc3)C2=O)c1	none
CN(C)C(=S)NCc1ccccc1	none
O=C(O)CCC(=O)N1CCN(c2nc(-c3ccccc3)c3ccccc3n2)CC1	none
O=C(CCc1nc(-c2ccccc2)no1)NCc1cccnc1	Bead autofluor 23102
Oc1c(C=C2N=c3ccccc3=N2)sc(=S)n1C1CCCCC1	BoNT A protease 70, Anthrax LF inh2 33
Cc1ccc(S(=O)(=O)NCC2CCC(C(=O)NC3CCCCC3)CC2)cc1 (stereo not given)	DUSP3 inh 58
COCc1nc2ccccc2n1Cc1cccc(C)c1	Bead autofluor 16897
C=CCCC1CN(CCCC)S(=O)(=O)c2c(F)cccc2O1 (stereo not given)	none (no result: DUSP3 inh)
O=C(N1CCOCC1)N(Cc1cccs1)C1CCCC1	none
Nc1nnc(SCc2ccc(F)cc2)n1-c1ccccc1	Bead autofluor 21997
CCCC1CCC(c2nc(-c3cccnc3)no2)CC1 (stereo not given)	Bead autofluor 19821, BoNT A protease inconclusive
COc1cccc(CSc2nc3sc(C)c(C)c3c(=O)n2Cc2ccco2)c1	Bead autofluor 19855
Cc1cc(C(=O)Nc2sc3c(c2C#N)CCC3)no1	Bead autofluor 22362
O=C1NC(=O)N(Cc2ccccc2Cl)C(=O)/C1=C/N1CCOCC1	Bead autofluor 23148
COc1cc(S(=O)(=O)Nc2ccccc2C)ccc1Cl	none
N#Cc1ccc(CSc2nnc(COc3ccccc3)n2-c2ccccc2)cc1	Bead autofluor 24330
O=C(N/N=C/C(Br)=C/c1ccccc1)c1ccccc1[N+](=O)[O-]	BoNT-F LC inh inconclusive
Cc1occc1C(=O)O/N=C(\N)c1ccc(Cl)cc1	BoNT-F LC inh 40
CCOC(=O)c1sc(NC(=O)c2ccc3nc[nH]c3c2)nc1C	none
CCC(C)C(=O)Nc1nc(C)c(-c2csc(Nc3cc(OC)ccc3OC)n2)s1 (stereo not given)	DUSP3 inh 51.2
Cc1ccc(CCNC(=O)CCSCc2ccc(Cl)cc2)cc1	none
COCCSc1ccccc1C(=O)Nc1nnc(COC)s1	Bead autofluor 23162
COc1ccc(CSc2nnc(SCc3ccc([N+](=O)[O-])cc3)s2)cc1	Bead autofluor 23671
O=C(Nc1nccs1)c1nc(-c2ccccc2)n(-c2ccccc2)n1	none
COc1ccc(N2C(=O)CCC2=O)c(OC)c1	none
ClCC1CSC(=NC23CC4CC(CC(C4)C2)C3)O1 (stereo not given)	none
Cc1cccc(NC(=O)CCC(=O)Nc2nnc(C3CCCCC3)s2)c1	none
O=C(Nc1ccc(Cl)cc1)N1CCC(c2nc(-c3ccc(F)cc3)no2)CC1	Bead autofluor 24171
CCC(=O)N(CCC(c1ccco1)C(C)C)Cc1ccccc1 (stereo not given)	BoNT-F LC inh inconclusive
CC(=O)Nc1cccc(NC(=O)c2cccc(S(=O)(=O)N3CCN(Cc4ccccc4)CC3)c2)c1	none (no result: DUSP3 inh, Bead autofluor, BoNT A protease, BoNT-F LC inh, Anthrax LF inh2)
Cc1cc(C(=O)Nc2sc3c(c2C#N)CCCC3)no1	none
COc1ccc2nc(NC(=O)CCN3C(=O)c4ccccc4C3=O)sc2c1	Bead autofluor 16754, BoNT A protease inconclusive
CNC(=O)c1sc(-c2ccccc2)nc1C	none
